PubChem BioAssay (NCATS)
Where “and” joins values, the source holds several entries; their conditions need not be identical. Identical values can stand only once. Inconclusive results are not listed. Calls of active or inactive are those of the source. Unless noted, the call rests on the fitted dose curve; in most records, active means well fitted curve in the direction sought with a large enough effect; inconclusive means small, poorly fitted or top-dose-only effect, or another doubt; inactive means no such curve, though single readings can be large; an effect the other way counts as inactive or inconclusive.

Legend:
[1] = Primary qHTS for inhibitors of nuclear receptor binding SET domain protein 2 (NSD2) in an isogenic RCH-ACV NSD2 p.E1099K mutant (9B) (AID 1645876); further: potency means the concentration at half of the fitted maximal effect; nearly all actives have a fitted effect of over 70% in size
[2] = Primary qHTS for inhibitors of nuclear receptor binding SET domain protein 2 (NSD2) in an RCH-ACV wild type WT cells (2C) (AID 1645877); further: potency means the concentration at half of the fitted maximal effect; nearly all actives have a fitted effect of over 70% in size
[3] = molecular target: Glutathione peroxidase 1 (Homo sapiens) (UniProt P07203); experiment: Primary qHTS Assay for Inhibitors of Recombinant Selenoprotein Glutathione Peroxidase 1 (GPX1) (AID 1845191); further: nearly all actives have a fitted effect of over 65% in size
Chain of Glutathione peroxidase 1 (Homo sapiens) (P07203 whole entry, looked up): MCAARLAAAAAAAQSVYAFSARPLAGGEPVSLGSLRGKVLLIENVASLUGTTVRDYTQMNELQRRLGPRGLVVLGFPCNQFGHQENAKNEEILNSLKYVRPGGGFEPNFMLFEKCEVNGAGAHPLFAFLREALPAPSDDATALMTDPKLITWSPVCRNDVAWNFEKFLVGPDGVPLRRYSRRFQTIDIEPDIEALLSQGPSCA
Outline: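 NADPH consumption tracked by fluorescence at 340/450 nm between t=0 and t=15 min, room temperature. Final mix: 10 nM GPX1, 100 nM glutathione reductase, 1 mM GSH, 0.5 mM NADPH, 0.5 mM cumene hydroperoxide, 0.01% BSA; 30 min compound–enzyme preincubation.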

[4] = molecular target: Phospholipid hydroperoxide glutathione peroxidase GPX4 (Homo sapiens) (UniProt P36969); experiment: Primary qHTS Assay for Inhibitors of Recombinant Selenoprotein Glutathione Peroxidase 4 (GPX4) (AID 1845192); further: nearly all actives have a fitted effect of over 65% in size
Chain of Phospholipid hydroperoxide glutathione peroxidase GPX4 (Homo sapiens) (P36969 whole entry, looked up): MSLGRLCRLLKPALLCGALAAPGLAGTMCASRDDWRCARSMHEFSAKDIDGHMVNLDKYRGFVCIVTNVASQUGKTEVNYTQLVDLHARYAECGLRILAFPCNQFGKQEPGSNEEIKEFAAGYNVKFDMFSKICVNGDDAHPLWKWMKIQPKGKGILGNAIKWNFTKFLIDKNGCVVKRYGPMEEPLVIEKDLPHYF
Outline: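 NADPH consumption followed by fluorescence at 340/450 nm, t=0 and after 15 min at room temperature. Reaction started with cumene hydroperoxide (0.5 mM final) after 30 min compound–GPX4 preincubation; final 200 nM GPX4, 100 nM GR, 1 mM GSH, 0.5 mM NADPH.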

[5] = qHTS drug screen for cell cycle checkpoint inhibitors in PARPi-resistant BRCA-mutant ovarian cancer cell lines. (AID 1963452; calls by dose curve); settings: PEO1/OlaR viability, CellTiter-Glo luminescence, 96 h, stronger effect = lower value
Outline: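 PEO1, PEO4 and PEO1/OlaR ovarian cancer cells, 600 per well, exposed 96 h at 37C to a dilution series. Viability read by CellTiter-Glo luminescence, normalized to DMSO and empty wells; activity summarized as Z-AUC.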

[6] = NCATS anti-infectives library activity on HEK293 viability as a counter-qHTS vs the C. elegans viability qHTS (AID 1745854); further: on the % scale 0 is the no-effect control and ±100 the full control effect
Outline: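 Cytotoxicity counter-screen to a worm viability qHTS: CellTiter-Glo luminescence read 10 min after reagent addition. Compounds (final up to 41.7 uM, a 1:5 dilution series) incubated 24 hr at 37C with 1,500 HEK293 cells per well; digitonin control.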

[7] = NCATS anti-infectives library activity on the primary C. elegans qHTS viability assay (AID 1745855; calls by dose curve; further: potency means the concentration at half of the fitted maximal effect)
Outline: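 GFP read-out by 488 nm laser cytometry at day 0, 3 and 7, gated on object perimeter, area and peak intensity, scored viability of PE254-GFP-FLuc worms exposed to compound in S medium with bacterial capsules at 21 °C.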

[8] = measured here: PEO1 parental Z-AUC

| SMILES | Potency [1] | Potency [2] | Potency [3] | Potency [4] | Z-AUC [5] | Z-AUC [5, 8] | Z-AUC ([5]; measured here: PEO4 Z-AUC) | outcome [6] | Potency [7] |
| --- | --- | --- | --- | --- | --- | --- | --- | --- | --- |
| C=CC(C)(/C=C/c1ccc(O)cc1)CCC=C(C)C (centres undefined) | 20.6 µM (active) | 18.4 µM (active) | inactive |  |  |  |  |  |  |
| C[C@H](NC(=O)c1c(N)nn2cccnc12)c1cc2cccc(C#Cc3cnn(C)c3)c2c(=O)n1-c1ccccc1 | 1.62 µM (active) | 3.62 µM (active) | inactive | inactive | -0.378 (inactive) | 0.564 | 0.799 |  |  |
| Oc1cccc(Nc2ncnc3sc4c(c23)CCCC4)c1 | 9.2 µM (active) | 8.2 µM (active) | inactive |  |  |  |  |  |  |
| CC(=O)NCCNc1cc(Cl)nn2c(-c3cccc(S(=O)(=O)N(C)C)c3)c(C)nc12 | 7.31 µM (active) | 4.61 µM (active) | inactive |  |  |  |  |  |  |
| CC(=O)O/N=C1/C(c2c(O)[nH]c3cc(Br)ccc23)=Nc2ccccc21 | 1.84 µM (active) and 2.09 µM (active) | 2.06 µM (active) and 2.09 µM (active) | inactive | inactive | -1.48 (inactive) | 0.461 | -0.699 | inactive | 20.5 µM (active) |
| C[C@@H](C(=O)Nc1ccc(Cl)cc1)C1CCC(c2ccnc3ccc(F)cc23)CC1 (some centres undefined) | 14.8 µM (active) | 13.2 µM (active) | inactive | inactive | -1.08 (inactive) | -1.14 | -0.907 |  |  |
| CC(C)(C)C[C@H]1N[C@@H](C(=O)NC2CCC(O)CC2)[C@H](c2cccc(Cl)c2F)[C@@]12C(=O)Nc1cc(Cl)ccc12 (some centres undefined) | 1.48 µM (active) | 0.468 µM (active) | inactive | inactive | -0.139 (inactive) | 0.559 | 0.282 |  |  |
| O=C(NO)c1cnc(NC2(c3ccccc3)CC2)nc1 | 7.42 µM (active) | 7.42 µM (active) | inactive | inactive | -0.236 (inactive) | 0.229 | 0.185 | inactive |  |
| C[C@@H](OC[C@@]1(c2ccccc2)CC[C@]2(CCC(=O)N2)CN1)c1cc(C(F)(F)F)cc(C(F)(F)F)c1 | 9.34 µM (active) | 9.34 µM (active) | inactive | inactive |  |  |  |  |  |
| C[C@]12CCCN1CC1=NNC(=O)c3cc(F)cc4[nH]c2c1c34 | 10.5 µM (active) | 3.72 µM (active) | inactive | inactive | -0.827 (inactive) | -0.713 | 0.783 | inactive | inactive |
| N#Cc1c(N)nc(N)nc1N[C@H](c1nc2c(F)ccc(Cl)c2c(=O)n1-c1cccnc1)C1CC1 | 0.417 µM (active) | 0.417 µM (active) | inactive | inactive |  |  |  |  |  |
| CCN1/C(=C/C(C)=O)Sc2ccc(OC(C)=O)cc21 | 16.4 µM (active) | 20.6 µM (active) | inactive |  |  |  |  |  |  |
| COc1ccccc1C(=O)Nc1cc2c(cc1N1CCNC[C@H]1C)n(C)c(=O)n2C | 20.9 µM (active) | 18.6 µM (active) | inactive | inactive |  |  |  |  |  |
| O=c1c(-c2ccc(O)cc2)coc2cc(O[C@@H]3O[C@H](CO)[C@@H](O)[C@H](O)[C@H]3O)ccc12 | 16.6 µM (active) | 16.6 µM (active) | inactive | inactive | 1.43 (inactive) | 1.29 | 1.57 | inactive |  |
| Nc1n[nH]c(N)c1N=Nc1ccc(O)cc1 | 13 µM (active) | 14.6 µM (active) | inactive |  |  |  |  |  |  |
| COc1ccc(S(=O)(=O)N2CCc3cccc(-c4ccncc4)c32)cc1 | 0.833 µM (active) | 0.934 µM (active) | inactive | inactive | -1.73 (inactive) | -1.49 | -1.55 |  |  |
| C=CC(=O)Nc1ccc(F)c(-c2ncnc3[nH]cc(C(=O)OCC)c23)c1 | 16.6 µM (active) | 14.8 µM (active) | inactive | inactive |  |  |  |  |  |
| COc1ccc(Oc2cc(NCCC(F)(F)F)c3ncc(-c4ccc(C(=O)NC5CC5)c(C)c4)n3n2)c(F)c1F | 0.0235 µM (active) | 0.0148 µM (active) | inactive | inactive |  |  |  |  |  |
| Cc1cc(C(=O)Nc2nc3cccc(Cl)c3n2C2CCCCN(C(=O)/C=C/CN(C)C)C2)ccn1 (centres undefined) | 6.51 µM (active) | 6.51 µM (active) | inactive |  |  |  |  |  |  |
| NC(=O)c1ccc2nc(-c3ccc(C4(N)CCC4)cc3)c(-c3ccccc3)n2n1 | 0.296 µM (active) | 0.332 µM (active) | inactive | inactive | -0.331 (inactive) | -0.179 | 0.0521 |  |  |
| N#Cc1cc2cc(CN3CCC(Nc4ncnc5sc(CC(F)(F)F)cc45)CC3)c(O)cc2n1Cc1cn[nH]c1 | 13.2 µM (active) | 11.8 µM (active) | inactive | inactive | -1.24 (inactive) | -1.35 | -1.55 |  |  |
